# According to publication PMC5540273 (PLoS ONE, 2017):
# Legend:
# Conditions in all cases: concentration: 1 μM,replicates: in singlicate; n = 1
# CDK8 = test system: CDK8
# CDK9 = test system: CDK9
# CDKL1 = test system: CDKL1
# CDKL2 = test system: CDKL2
# CDKL3 = test system: CDKL3
# CDKL5 = test system: CDKL5
# CHEK1 = test system: CHEK1
# CHEK2 = test system: CHEK2
# CIT = test system: CIT
# CLK1 = test system: CLK1
# CLK2 = test system: CLK2
# CLK3 = test system: CLK3
# CLK4 = test system: CLK4
# CSF1R-autoinhibited = test system: CSF1R-autoinhibited
# CSF1R = test system: CSF1R
# CSK = test system: CSK
# CSNK1A1L = test system: CSNK1A1L
# CSNK1A1 = test system: CSNK1A1
# CSNK1D = test system: CSNK1D
# CSNK1E = test system: CSNK1E
# 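Further: KINOMEscan kinase panel screen.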
structure (smiles),measurement,setting,value
CN1CCN(CCNc2nc3cc(Oc4ccc(NC(=O)Nc5cc(C(F)(F)F)ccc5F)cc4)ccc3[nH]2)CC1.Cl.Cl [GW768504],%Inh,CDK8,55%
same,%Inh,CDK9,0%
same,%Inh,CDKL1,3%
same,%Inh,CDKL2,56%
same,%Inh,CDKL3,43%
same,%Inh,CDKL5,0%
same,%Inh,CHEK1,0%
same,%Inh,CHEK2,3%
same,%Inh,CIT,67%
same,%Inh,CLK1,2%
same,%Inh,CLK2,0%
same,%Inh,CLK3,0%
same,%Inh,CLK4,14%
same,%Inh,CSF1R-autoinhibited,0%
same,%Inh,CSF1R,60%
same,%Inh,CSK,0%
same,%Inh,CSNK1A1L,0%
same,%Inh,CSNK1A1,19%
same,%Inh,CSNK1D,0%
same,%Inh,CSNK1E,6%
O=C(Nc1n[nH]c2cc(-c3ccco3)ccc12)C1CC1 [SB-737447],%Inh,CDK8,0%
same,%Inh,CDK9,11%
same,%Inh,CDKL1,29%
same,%Inh,CDKL2,86%
same,%Inh,CDKL3,0%
same,%Inh,CDKL5,0%
same,%Inh,CHEK1,0%
same,%Inh,CHEK2,16%
same,%Inh,CIT,1%
same,%Inh,CLK1,28%
same,%Inh,CLK2,22%
same,%Inh,CLK3,19%
same,%Inh,CLK4,0%
same,%Inh,CSF1R-autoinhibited,0%
same,%Inh,CSF1R,0%
same,%Inh,CSK,10%
same,%Inh,CSNK1A1L,0%
same,%Inh,CSNK1A1,18%
same,%Inh,CSNK1D,0%
same,%Inh,CSNK1E,0%
O=C(Nc1ccc(Oc2ccc3nc(NC(=O)C4CC4)cn3n2)c(F)c1)c1cccn(-c2ccccc2)c1=O,%Inh,CDK8,63%
same,%Inh,CDK9,6%
same,%Inh,CDKL1,45%
same,%Inh,CDKL2,74%
same,%Inh,CDKL3,25%
same,%Inh,CDKL5,0%
same,%Inh,CHEK1,0%
same,%Inh,CHEK2,0%
same,%Inh,CIT,30%
same,%Inh,CLK1,1%
same,%Inh,CLK2,0%
same,%Inh,CLK3,0%
same,%Inh,CLK4,0%
same,%Inh,CSF1R-autoinhibited,0%
same,%Inh,CSF1R,100%
same,%Inh,CSK,0%
same,%Inh,CSNK1A1L,15%
same,%Inh,CSNK1A1,39%
same,%Inh,CSNK1D,0%
same,%Inh,CSNK1E,0%
COc1cccc(C2=C(Nc3cccc(Cl)c3)C(=O)NC2=O)c1 [SB-341556],%Inh,CDK8,0%
same,%Inh,CDK9,0%
same,%Inh,CDKL1,18%
same,%Inh,CDKL2,12%
same,%Inh,CDKL3,0%
same,%Inh,CDKL5,0%
same,%Inh,CHEK1,14%
same,%Inh,CHEK2,0%
same,%Inh,CIT,0%
same,%Inh,CLK1,69%
same,%Inh,CLK2,69%
same,%Inh,CLK3,0%
same,%Inh,CLK4,55%
same,%Inh,CSF1R-autoinhibited,0%
same,%Inh,CSF1R,18%
same,%Inh,CSK,0%
same,%Inh,CSNK1A1L,0%
same,%Inh,CSNK1A1,36%
same,%Inh,CSNK1D,10%
same,%Inh,CSNK1E,20%
CCn1c(-c2nonc2N)nc2cncc(Br)c21 [SB-738004],%Inh,CDK8,50%
same,%Inh,CDK9,4%
same,%Inh,CDKL1,2%
same,%Inh,CDKL2,0%
same,%Inh,CDKL3,0%
same,%Inh,CDKL5,0%
same,%Inh,CHEK1,0%
same,%Inh,CHEK2,41%
same,%Inh,CIT,0%
same,%Inh,CLK1,22%
same,%Inh,CLK2,77%
same,%Inh,CLK3,9%
same,%Inh,CLK4,37%
same,%Inh,CSF1R-autoinhibited,95.1%
same,%Inh,CSF1R,5%
same,%Inh,CSK,11%
same,%Inh,CSNK1A1L,0%
same,%Inh,CSNK1A1,12%
same,%Inh,CSNK1D,13%
same,%Inh,CSNK1E,19%
c1ccc(Oc2ccc(Nc3ccnc4ccc(-c5ccccn5)cc34)cc2)cc1 [GW407034],%Inh,CDK8,0%
same,%Inh,CDK9,0%
same,%Inh,CDKL1,9%
same,%Inh,CDKL2,16%
same,%Inh,CDKL3,0%
same,%Inh,CDKL5,14%
same,%Inh,CHEK1,26%
same,%Inh,CHEK2,0%
same,%Inh,CIT,4%
same,%Inh,CLK1,14%
same,%Inh,CLK2,0%
same,%Inh,CLK3,19%
same,%Inh,CLK4,0%
same,%Inh,CSF1R-autoinhibited,0%
same,%Inh,CSF1R,9%
same,%Inh,CSK,6%
same,%Inh,CSNK1A1L,13%
same,%Inh,CSNK1A1,0%
same,%Inh,CSNK1D,14%
same,%Inh,CSNK1E,36%
C[C@@H]1CNc2c(sc3ccc4nc(-c5ccncc5)ccc4c23)C(=O)N1,%Inh,CDK8,7%
same,%Inh,CDK9,44%
same,%Inh,CDKL1,11%
same,%Inh,CDKL2,0%
same,%Inh,CDKL3,5%
same,%Inh,CDKL5,0%
same,%Inh,CHEK1,0%
same,%Inh,CHEK2,18%
same,%Inh,CIT,22%
same,%Inh,CLK1,92.9%
same,%Inh,CLK2,94%
same,%Inh,CLK3,32%
same,%Inh,CLK4,81%
same,%Inh,CSF1R-autoinhibited,3%
same,%Inh,CSF1R,8%
same,%Inh,CSK,19%
same,%Inh,CSNK1A1L,66%
same,%Inh,CSNK1A1,95%
same,%Inh,CSNK1D,34%
same,%Inh,CSNK1E,29%
Cn1ccc2ncnc(Oc3ccc(NC(=O)Nc4cccc(C(F)(F)F)c4)c(F)c3)c21,%Inh,CDK8,100%
same,%Inh,CDK9,24%
same,%Inh,CDKL1,62%
same,%Inh,CDKL2,45%
same,%Inh,CDKL3,7%
same,%Inh,CDKL5,0%
same,%Inh,CHEK1,0%
same,%Inh,CHEK2,1%
same,%Inh,CIT,78%
same,%Inh,CLK1,13%
same,%Inh,CLK2,9%
same,%Inh,CLK3,4%
same,%Inh,CLK4,0%
same,%Inh,CSF1R-autoinhibited,0%
same,%Inh,CSF1R,99.9%
same,%Inh,CSK,0%
same,%Inh,CSNK1A1L,0%
same,%Inh,CSNK1A1,39%
same,%Inh,CSNK1D,22%
same,%Inh,CSNK1E,13%
COc1cccc(OC)c1C(=O)Nc1cccc(-c2nn3ccccc3c2-c2ccnc(Nc3cccc(F)c3)n2)c1 [GSK361065],%Inh,CDK8,0%
same,%Inh,CDK9,0%
same,%Inh,CDKL1,15%
same,%Inh,CDKL2,6%
same,%Inh,CDKL3,3%
same,%Inh,CDKL5,0%
same,%Inh,CHEK1,13%
same,%Inh,CHEK2,0%
same,%Inh,CIT,36%
same,%Inh,CLK1,21%
same,%Inh,CLK2,21%
same,%Inh,CLK3,0%
same,%Inh,CLK4,0%
same,%Inh,CSF1R-autoinhibited,4%
same,%Inh,CSF1R,60%
same,%Inh,CSK,18%
same,%Inh,CSNK1A1L,0%
same,%Inh,CSNK1A1,25%
same,%Inh,CSNK1D,9%
same,%Inh,CSNK1E,64%
COC(=O)Nc1nc2cc(Oc3ccc(NC(=O)Nc4cc(C(F)(F)F)ccc4Cl)cc3)ccc2[nH]1.Cl [GW697465],%Inh,CDK8,86%
same,%Inh,CDK9,0%
same,%Inh,CDKL1,14%
same,%Inh,CDKL2,81%
same,%Inh,CDKL3,0%
same,%Inh,CDKL5,0%
same,%Inh,CHEK1,0%
same,%Inh,CHEK2,41%
same,%Inh,CIT,97.9%
same,%Inh,CLK1,34%
same,%Inh,CLK2,0%
same,%Inh,CLK3,13%
same,%Inh,CLK4,43%
same,%Inh,CSF1R-autoinhibited,47%
same,%Inh,CSF1R,99.6%
same,%Inh,CSK,0%
same,%Inh,CSNK1A1L,9%
same,%Inh,CSNK1A1,0%
same,%Inh,CSNK1D,69%
same,%Inh,CSNK1E,39%
